Test results as given in PubChem BioAssay (NCI).
Values joined by “and” are separate entries in the source; they are usually repeats but may differ in a detail not shown here. Equal values may be shown once. About 83,000 compounds went through this panel and 20% of them were active in at least one assay; those are over-represented in the sample as a whole.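 Plates (96-well) were seeded with cells, treated with compound at one concentration, and incubated for 48 hours before percent growth was determined.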 Active and inactive are the calls of the source. The calls were made as follows: active = growth percent below 10; inactive = the rest.

System: T-47D breast
Test: NCI-60 one-dose screen, 48 h (100 = growth as untreated, 0 = no growth, -100 = all killed)
Conditions: 10 µM unless noted

Row | Structure (SMILES) | growth
1 | O=C(/C=C/Nc1ccc(S(=O)(=O)Nc2ncccn2)cc1)c1ccc(N=Cc2c(O)[nH]c3ccccc23)cc1 | 93.1% (inactive)
2 | CCCCCN1C(=O)/C(=c2\sc3n(c2=O)C2C(NN=3)N(CC)C(=O)N2CC)c2cccc(C)c21 (stereo not given) | 44% (inactive)
3 | C#C[C@]1(O)CC[C@H]2[C@@H]3CC=C4c5sc(Nc6ncccc6C)nc5CC[C@]4(C)[C@H]3CC[C@@]21C | 29.2% (inactive)
4 | O=C1CSC(c2cn(-c3ccccc3)nc2-c2ccc(Cl)cc2)N1c1ccccc1 (stereo not given) | 102% (inactive)
5 | CC(=O)Nc1ccccc1-c1nc2ccccc2s1 | 99.3% (inactive)
6 | O=C(/C=C/c1cccc(Br)c1)c1cccc(OCCCCOc2cccc(C(=O)/C=C/c3cccc(Br)c3)c2)c1 | 104% (inactive)
7 | C/C(=C(\c1ccc(O)cc1)c1ccc(OCCN2CCCCCC2)cc1)c1ccc(Cl)cc1 | -71.9% (active)
8 | Clc1ccc(CSc2nnc(-c3ccc(Cl)cc3)n2-c2ccccc2)cc1 | 80.9% (inactive)
9 | O=C(CCCCCCNC(=O)C(O)(O)C(F)(F)F)Nc1nc2ccccc2s1 | 12.1% (inactive)
10 | CC(C)NC(=O)c1cc(-c2ccc(NC(=O)Nc3ccc(F)c(C(F)(F)F)c3)cc2)nc2cccnc12 | 80.3% (inactive)
11 | COc1ccc(-c2cnc(NC(=O)CCCCCCNC(=O)C(O)(O)C(F)(F)F)s2)cc1 | 0.87% (active)
12 | C/C=C/CC(C)C(O)[C@H](NC(=O)[C@@H]1CCCN1C(=O)[C@](C)(CC)NC(=O)CCCCCCCCC)C(=O)N[C@@](C)(CC)C(=O)N[C@@H](CCC(N)=O)C(=O)N[C@H](CCC(N)=O)C(=O)NC(C)(C)C(=O)NC(C)(C)C(=O)N[C@@H](CCC(N)=O)C(=O)N[C@H](CC(C)C)C(=O)N[C@H](CO)CC(C)C (stereo not given in full) | 61.9% (inactive) and -23.3% (active)
13 | CC1CC(=O)C2=C(C1)Nc1ccc(Br)cc1CC2c1c[nH]c2ccc(Br)cc12 (stereo not given) | 33.4% (inactive)
14 | CC(C)(C)Nc1nc2c(OCCc3ccccc3)cccn2c1-c1cccc(Oc2ccccc2)c1 | 8.72% (active)
15 | CCCC/C(=C\c1ccc(O)c(O)c1)C(=O)NC(Cc1ccccc1)C(=O)C(=O)NCCc1ccc(OC)cc1 (stereo not given) | 94.9% (inactive)
16 | COC(=O)c1cccc(NC2=C(Cl)C(=O)c3nc(C)ccc3C2=O)c1 | -28.1% (active)
17 | NC1CC2(CCN(c3cnc(C(=O)Nc4cc(F)cc5cccnc45)cn3)CC2)C1 | 64.5% (inactive)
18 | COC(=O)c1ccc(NC2=C(Cl)C(=O)c3nc(C)ccc3C2=O)cc1 | 31.2% (inactive)
19 | CC(Nc1c(C#N)cnc2ccc(-c3cncc(-c4n[nH]c(=O)o4)c3)cc12)c1ccccc1 (stereo not given) | 13.1% (inactive)
20 | CC(=O)OC[C@]12CC[C@@H](C(=O)/C=C/c3cccnc3)[C@@H]1[C@H]1CC[C@@H]3[C@@]4(C)CC[C@H](OC(C)=O)C(C)(C)[C@@H]4CC[C@@]3(C)[C@]1(C)CC2 | -16.7% (active)

Row | Structure (SMILES) | growth
21 | CC(O)c1cccc(/C(N)=N/C(N)=N/c2nc3ccccc3s2)c1 (stereo not given) | 83.6% (inactive)
22 | CC(C)=CCC[C@](C)(O)[C@H]1CC[C@]2(C)[C@@H]1CC[C@@H]1[C@@]3(C)CC[C@H](N)C(C)(C)[C@@H]3CC[C@]12C | 107% (inactive)
23 | Cc1ccc2c(n1)C(=O)C(Cl)=C(Nc1cccc(C)c1C)C2=O | -56.7% (active)
24 | C[C@]12CC[C@H]3[C@@H](CC=C4C[C@@H](O)CC[C@@]43C)[C@@H]1CC[C@@H]2[C@](C)(O)CCc1cccnc1 | 36.3% (inactive)
25 | CN1CCN(c2ccc(Nc3nc(NCCCNS(=O)(=O)c4ccc(C(F)(F)F)cc4)c4sccc4n3)cc2)CC1 | -29% (active)
26 | Cc1ccc2c(n1)C(=O)C(Cl)=C(Nc1cccc(C(F)(F)F)c1)C2=O | -41.9% (active)
27 | O=C(CN1CCN(c2cc(=O)[nH]c3ccc(F)cc23)CC1)N(c1ccccc1)c1ccccc1 | 97.4% (inactive)
28 | Cc1[nH]c(C(=O)Nc2ccc(C(N)=O)cc2N2CCOC(C)C2)c(Cl)c1Cl (stereo not given) | 83% (inactive)
29 | CC1(C)CC[C@]2(C(=O)O)CC[C@]3(C)C(=CC[C@@H]4[C@@]5(C)CC[C@H](NOCCCN)C(C)(C)[C@@H]5CC[C@]43C)[C@@H]2C1 | 73.1% (inactive)
30 | Cc1ccc2c(n1)C(=O)C(Cl)=C(Nc1ccc(C#N)cc1)C2=O | 7.98% (active)
31 | CC(=O)Nc1nc(C)c(-c2csc(Nc3ccccc3)n2)s1 | 7.07% (active)
32 | O=C(/C=C/c1cccc(F)c1)c1cccc(OCCCCOc2cccc(C(=O)/C=C/c3cccc(F)c3)c2)c1 | 105% (inactive)
33 | O=S(=O)(NCCCNc1nccc(-c2[nH]c(-c3ccccc3)nc2-c2ccc(F)c(O)c2)n1)c1ccc(C(F)(F)F)cc1 | 50.7% (inactive)
34 | O=C(CCCCCCNC(=O)C(O)(O)C(F)(F)F)Nc1ncc(-c2ccccc2)s1 | 8.47% (active)
35 | CN(C)c1ccc(/C=N/Nc2nc(N/N=C/c3ccc(N(C)C)cc3)nc(N3CCCCC3)n2)cc1 | 46% (inactive)
36 | NC1[C@H]2CN(c3cnc(C(=O)Nc4cc(F)cc5cccnc45)cn3)C[C@@H]12 (stereo not given in full) | 32.4% (inactive)
37 | Clc1cccc(/C=N/Nc2nc(N/N=C/c3cccc(Cl)c3)nc(N3CCCCC3)n2)c1 | 76% (inactive)
38 | CC(Nc1ncnc2ccc(-c3cnc4cnccn34)cc12)c1ccccc1 (stereo not given) | 17.5% (inactive)
39 | CN1CCN(c2ccc(Nc3nc(NCCNC(=O)c4ccccc4)c4sccc4n3)cc2)CC1 | 18.1% (inactive)
40 | O=C(CSc1nc2ccccc2c(=O)n1-c1ccccc1)N/N=C/c1ccc(Oc2ccc(Cl)cc2)cc1 | 82.5% (inactive)
